About 83,000 compounds went through this panel and 20% of them were active in at least one assay; those are over-represented in the sample as a whole.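 Each cell line was grown in a 96-well plate and treated with one concentration of compound for 48 hours. Values below 10 were considered active.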 Values without a mark were called inactive. Calls of active or inactive are those of the source.

What all share (assay): NCI-60 one-dose screen, 48 h (100 = growth as untreated, 0 = no growth, -100 = all killed)
Conditions in all cases: 10 µM unless noted

The test system of assay [1] is SR leukemia.
Assay [2] relates to RPMI-8226 leukemia.
In assay [3] the test system is OVCAR-8 ovarian.
Assay [4] deals with OVCAR-5 ovarian.
Assay [5] has as its system OVCAR-4 ovarian.
Assay [6] concerns SK-OV-3 ovarian.
The subject of assay [7] is IGROV1 ovarian.
The subject of assay [8] is OVCAR-3 ovarian.
The subject of assay [9] is HS 578T breast.
The subject of assay [10] is NCI/ADR-RES ovarian.

`C/C=C(/C(=C/C)c1ccc(O)cc1)c1ccc(O)cc1`: the growth is 15.5% in assay [1]; 18.3% in assay [2]; 48.3% in assay [3]; 50.1% in assay [4]; 58.6% in [5]; 10.7% in [6]. Also, the growth was 36.2% in assay [7], -1.49% (active) in assay [8], 25.6% in [9] and 24.3% in [10].
Take `COc1ccc2c(c1)CC[C@@H]1[C@@H]2CC[C@]2(C)[C@@H](O)C(=O)C[C@@H]12`: the growth in assay [1] was 84.2%; in [2] it was 103%; in assay [3], 101%; in assay [4], 95.8%; in assay [5] it was 107%; in assay [6] it was 120%. Also, the growth in [7] was 115%; in assay [8], 106%; in assay [9], 100%; in [10] it was 105%.
`O=C(Nc1ccccc1OC(=O)c1ccccc1)c1ccccc1`: the growth was 58.8% in [1]; 91.7% in assay [2]; 92.6% in [3]; 93.1% in assay [4]; 63.5% in [5]; 89.2% in assay [6]. Also, the growth is 90.6% in assay [7], 77.7% in assay [8], 101% in [9] and 87.8% in assay [10].
As to `COc1cc(-c2nc3sc4c(c3c(=O)[nH]2)CCCCCC4)cc(OC)c1OC`, the growth is 15.5% in [1]; 7.95% (active) in [2]; 25.2% in assay [3]; 37.8% in assay [4]; 61.6% in assay [5]; 14.2% in assay [6]. In addition, the growth in assay [7] was 34.5%; in assay [8], -3.03% (active); in [9], 5.2% (active); in [10], -6.9% (active).
In the case of `Cc1onc(-c2ccccc2Cl)c1C(=O)N[C@@H]1C(=O)N2[C@@H]1SC(C)(C)[C@@H]2C(=O)O`, the growth is 91.6% in assay [1]; 95.4% in [2]; 106% in assay [3]; 115% in assay [4]; 110% in assay [5]; 104% in assay [6]. For the same compound, the growth in [7] is 101%; in [8] it was 118%; in assay [9], 114%; in [10] it was 109%.
For the compound `OC(c1cc(-c2cccc(Cl)c2)nc2ccccc12)C1CCCCN1` (centres undefined), the growth is -33.8% (active) in [1]; -26.8% (active) in assay [2]; -52.6% (active) in assay [3]; 2.42% (active) in assay [4]; -7.1% (active) in assay [5]; 48.3% in assay [6]. Also, the growth in assay [7] is -61.7% (active); in [8], -13.1% (active); in [9], 34.9%; in assay [10], -29.4% (active).
Regarding `CCN(CC)CCNCC(=O)Oc1ccc(/C=C/C(=O)CC(=O)/C=C/c2ccc(OC(=O)CNCCN(CC)CC)c(OC)c2)cc1OC`, the growth in [1] is -1.72% (active); in assay [2] it was -46.2% (active); in assay [3], 3.99% (active); in assay [4], 36.6%; in assay [5], 44.3%; in assay [6], 27.3%. Also, the growth in assay [7] was -24.5% (active); in assay [8], 13.3%; in assay [9] it was -3.97% (active); in assay [10], 71.6%.
Regarding `COc1cc(/C=C/C(=O)C(C(=O)/C=C/c2ccc(OC(=O)CCNC34CC5CC(CC(C5)C3)C4)c(OC)c2)C(=O)CCNC23CC4CC(CC(C4)C2)C3)ccc1OC(=O)CCNC12CC3CC(CC(C3)C1)C2` (centres undefined), the growth in [1] was -48.6% (active); in assay [2], -51.6% (active); in [3] it was 8.87% (active); in assay [4], 37.8%; in [5] it was 25.8%; in assay [6] it was 42.8%. Moreover, the growth in assay [7] was -33.2% (active); in [8], 14.9%; in assay [9], 6.55% (active); in assay [10], 41.7%.
As to `COc1ccc(-c2nc3sc4c(c3c(=O)[nH]2)CCCCCC4)cc1`, the growth in assay [1] is 27.9%; in assay [2], 72%; in assay [3], 70.7%; in assay [4], 83.8%; in assay [5], 50.4%; in [6], 48%. In addition, the growth in assay [7] is 63.1%; in assay [8], 44.2%; in [9], 58.4%; in assay [10] it was 51.2%.
For `N/C(=N\c1nc2ccccc2s1)NC(=O)Nc1ccccc1Cl`, the growth in [1] was 9.92% (active); in assay [2] it was 10.1%; in assay [3], 15.5%; in [4] it was 32.5%; in assay [5], 69.3%; in assay [6] it was 31.8%. Also, the growth in assay [7] was 20.8%; in assay [8], -14.2% (active); in assay [9], 30%; in assay [10], 6.38% (active).
Turning to `CCCCCCC(CC#N)(CCC)CCCC` (centres undefined), the growth in [1] was 103%; in assay [2], 103%; in [3] it was 105%; in assay [4], 97.8%; in assay [5], 114%; in assay [6], 113%. In addition, the growth in assay [7] was 101%; in assay [8], 119%; in [9], 95.3%; in assay [10], 109%.
Take `Fc1ccccc1C1c2ccccc2-c2nccn21` (centres undefined): the growth is 78.1% in assay [1]; 80.3% in assay [2]; 95.8% in [3]; 96.3% in [4]; 90% in [5]; 109% in assay [6]. Further, the growth in assay [7] was 79.6%; in [8] it was 96.7%; in [9] it was 98.8%; in assay [10], 93.5%.
Regarding `Cc1cc2c(cc1C)[n+](Cc1ccc3ccccc3c1)cn2Cc1ccc2ccccc2c1`, the growth in assay [1] is -50.6% (active); in assay [2], -49.6% (active); in assay [3], -79% (active); in [4], -87.1% (active); in [5], -76% (active); in [6], -27% (active). In addition, the growth in assay [7] was -84.9% (active); in assay [8], -94.2% (active); in [10] it was 80.7%.

The record behind these values is PubChem BioAssay (NCI).
